This excerpt belongs to a sample that is enriched for hits.
EZH2 inh = EZH2 (human) methyltransferase inhibition; Q15910; PRC2 H3K27 methylation, DELFIA TRF, 1 h; inhibition, % at 12.5 µM; actives 0.35% (n = 57,000); AID 651548;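 active = mean inhibition of replicates at least 50% and every single replicate also reaching 50%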;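 also: dimethyl H3K27 on biotinylated H3 21-44 peptide detected by antibody; plate controls were median neutral control wells for no effect and median positive control wells for full effect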
Target sequence (Q15910 whole entry, looked up): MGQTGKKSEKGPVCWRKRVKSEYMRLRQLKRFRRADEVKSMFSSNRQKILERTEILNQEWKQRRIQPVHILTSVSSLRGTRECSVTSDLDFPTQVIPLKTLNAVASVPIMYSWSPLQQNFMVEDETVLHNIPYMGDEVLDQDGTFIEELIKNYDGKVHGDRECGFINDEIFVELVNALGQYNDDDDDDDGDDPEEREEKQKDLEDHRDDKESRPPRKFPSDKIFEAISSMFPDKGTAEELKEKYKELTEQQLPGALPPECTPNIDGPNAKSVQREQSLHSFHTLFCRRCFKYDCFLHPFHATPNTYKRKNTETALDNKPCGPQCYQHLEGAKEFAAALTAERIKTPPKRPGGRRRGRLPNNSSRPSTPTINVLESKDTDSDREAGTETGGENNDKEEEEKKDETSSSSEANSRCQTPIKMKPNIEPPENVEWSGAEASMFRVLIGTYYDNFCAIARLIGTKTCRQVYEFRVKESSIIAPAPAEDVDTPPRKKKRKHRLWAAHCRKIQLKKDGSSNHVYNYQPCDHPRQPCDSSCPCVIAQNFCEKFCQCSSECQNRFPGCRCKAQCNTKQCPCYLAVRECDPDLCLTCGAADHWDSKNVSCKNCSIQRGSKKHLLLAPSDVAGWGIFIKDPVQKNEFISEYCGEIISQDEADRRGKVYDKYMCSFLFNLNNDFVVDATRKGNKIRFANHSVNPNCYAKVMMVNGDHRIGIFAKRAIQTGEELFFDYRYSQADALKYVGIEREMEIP
The depositor's hits bear a star.

SMILES	EZH2 inh
COc1cc(NC(=O)COc2cc(C)c(Cl)c(C)c2)c(C(=O)O)cc1OC	16.6
CC(C)(Sc1ccc(CCN(CCCCC2CCCCC2)C(=O)NC2CCCCC2)cc1)C(=O)O	85.7*
Cc1ccc(S(=O)(=O)N(C(=O)C2CCCCC2)c2ccc3oc(=O)sc3c2)c(C)c1	53.6*
Cc1cccc(N=C2NC(=O)/C(=C/c3ccc(F)cc3)S2)c1C	42.1
Cc1cc(NC(=O)CSc2nc3ccccc3[nH]2)ccc1Br	7.9
C=CCNC(=O)[C@H]1[C@@H]2C(=O)O[C@@H](c3ccccc3)[C@@H](c3ccccc3)N2[C@@H](c2ccc(OCCO)cc2)[C@]12C(=O)N(C(=O)OCCOC)c1ccc(C#CCC(C(=O)OC)C(=O)OC)cc12	-12.0
CC1OC(Oc2cc(O)c3c(=O)cc(-c4ccc(O)cc4)oc3c2C2OC(CO)C(O)C(O)C2O)C(O)C(O)C1O (stereo not drawn)	2.5
O=C(N/N=C/c1ccc(Br)s1)c1ccccc1O	1.6
COC(=O)CCCCCCC(=O)N/N=C/c1ccccn1	-1.2
COc1cc([C@H]2OC[C@H]3[C@@H]2CO[C@@H]3c2ccc(O)c(OC)c2)ccc1O	79.7*
C[C@H]1CN([C@@H](C)CO)S(=O)(=O)c2ccc(C3=CCCCC3)cc2O[C@@H]1CN(C)Cc1cccc(C(=O)O)c1	43.6
C/C(=C/C(=O)O)CCC1C(C)CCC2C(C)(C=O)C(O)CCC12C (stereo not drawn)	15.1
COc1cccc(-c2nnc(SCC(=O)Nc3cccc([N+](=O)[O-])c3)n2C)c1	-6.8
O=C(CN1CCN(S(=O)(=O)c2ccc3ccccc3c2)CC1)Nc1cc(Cl)ccc1Cl	-13.4
O=C(CCCCC(=O)N/N=C/c1ccccc1)NO	0.5
COc1ccc(C(=O)CCC(=O)Nc2ccc(C(=O)O)cc2)c(OC)c1	-6.5
Cc1ccc(C(=O)COc2cccc(NC(=O)c3ccc(Br)cc3)c2)cc1C	-3.3
O=C(O)CCCCCCC(=O)N/N=C/c1ccc(N(c2ccccc2)c2ccccc2)cc1	62.6*
Cc1ccc(S(=O)(=O)NC2(C(F)(F)F)C(=O)N(CC3CCCO3)C3=C2C(=O)CC(C)(C)C3)cc1 (stereo not drawn)	-15.4
CCCCCCC/C=N/NC(=O)c1ccccc1O	-8.2
O=C(Cn1cnc2ccccc2c1=O)Nc1ccc(Br)cc1F	-17.4
CC1OC(Oc2cc(O)c3c(=O)c(OC4OC(CO)C(O)C(O)C4OC4OC(C)C(O)C(O)C4O)c(-c4ccc(O)cc4)oc3c2)C(O)C(O)C1O (stereo not drawn)	-12.2
CN(CCO)c1ccc(/C=N/NC(=O)c2ccc(C(=O)NO)cc2)cc1	0.4
Cc1cc(Cl)c(S(=O)(=O)Nc2cccc(C(F)(F)F)c2)cc1OCC(N)=O	2.1
Cc1ccsc1/C=N/NC(=O)CCCCCC(=O)Nc1ccccc1O	10.8
CCOC(=O)c1c(NC(=O)CSc2ncn[nH]2)sc2c1CCCCC2	6.1
COc1c(OC)c(O)c2c(=O)cc(-c3ccc(O)cc3)oc2c1OC	3.0
C[C@@H]1O[C@@H](O[C@@H]2[C@@H](O)[C@H](Oc3c(-c4ccc(O)cc4)oc4cc(O)cc(O)c4c3=O)O[C@H](CO)[C@H]2O)[C@H](O)[C@H](O)[C@H]1O	59.4*
COc1cc2c(=O)c(-c3ccc(O)cc3)coc2cc1O[C@@H]1O[C@@H](C)[C@H](O)[C@@H](O)[C@H]1O	-20.1
O=C1C[C@@H](c2ccccc2)Oc2cc(O)cc(O)c21	-14.1

Compound activity from PubChem.
